Structures can show the parent of a compound that is named as a salt. Values without a mark were called inactive.
test system: NCI-H1688; assay: inhibition of cell viability relative to untreated control (fraction); higher = stronger growth inhibition, active = 0.5 or more; conditions: 30 µM; 24 h
In short: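 Compounds from a natural compound library (TargetMol) were tested at 30 µM on NCI-H1688 small cell lung cancer cells for 24 h at 37°C under 5% CO2. Cell Counting Kit-8 absorbance at 450 nm, read in triplicate, gave the viability. The values express inhibition of cell viability as a fraction relative to untreated cells.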

SMILES | inhibition of cell viability
C[C@H](O)[C@H]1CC[C@H]2[C@@H]3CC[C@@H]4C[C@H](O)CC[C@]4(C)[C@H]3CC[C@]12C [5Beta-Pregnane-3Alpha,20alpha-Diol] | -0.113
O=C[C@H](NS(=O)(=O)O)[C@@H](O)[C@H](O)[C@H](O)CO [N-Sulfo-glucosamine sodium salt] | 0.162
C[N+]1(C)CCCC1C(=O)O (configuration not stated) | 0.205
O=c1c(O)c(-c2ccc(O)cc2)oc2cc(O)cc(O)c12 [Kaempferol] | -0.00334
CC(=O)O[C@]1(C)CC[C@@]23C[C@H]1C(C)(C)[C@@H]2CC[C@H]3C [Cedryl acetate] | -0.223
C=C(C)[C@H]1CC=C(C)C(=O)C1 [(S)-(+)-Carvone] | 0.248
Cc1ccc(C(C)C)cc2c(C)ccc1-2 [Guaiazulene] | 0.0813
N[C@@H]1CONC1=O [D-Cycloserine] | 0.0589
C=C1CC[C@@H]2[C@](C)(CO)[C@H](O)CC[C@@]2(C)[C@H]1C/C=C1\C=COC1=O [Dehydroandrographolide] | 0.14
C[N+](C)(C)CC(=O)O [Betaine hydrochloride] | -0.247
CC1(C)CCCC2(C)OC(=O)C=C12 (configuration not stated) [Dihydroactinidiolide] | 0.194
COc1ccc(CCC(=O)c2c(O)cc(O[C@@H]3O[C@H](CO)[C@@H](O)[C@H](O)[C@H]3O[C@@H]3O[C@@H](C)[C@H](O)[C@@H](O)[C@H]3O)cc2O)cc1O [Neohesperidin Dihydrochalcone (Nhdc)] | -0.0245
